Test results: the supplement of paper PMC6555819

What was measured:
Assay in all cases: PBM binding z-score (relative to random genomic background probes); higher = stronger binding; sequences stand for … in GC…GCGATTGACAGCGTAGAATGAAGG
[1] = test system: PPARg:RXRa DBDmut IVT, anti-RXR (DBD mutation: RXRa K156A/R161A, NR concentration 270 nM, RXRa partner concentration 90 nM)
Outline: (§1)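 Probes were double-stranded and carried 34-nt variable regions with direct-repeat seeds, single-nucleotide variants, half-site ablations and random human genomic background sequences, printed on custom Agilent 4×180K protein-binding microarrays. Arrays were incubated 1 h with ligand-free nuclear receptor dimers in PBS pH 7.4, 2% milk, 0.02% Triton X-100, 1 mM DTT, 0.2 mg/mL BSA and 0.4 mg/ml salmon testes DNA. Antibodies against each partner (one per run) detected binding, and scanned fluorescence was regression-normalized. Binding z-scores use the random background probes as reference.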

[2] = test system: PPARg:RXRa IVT, anti-PPARg (NR concentration 270 nM, RXRa partner concentration 90 nM)
Outline: as §1

[3] = test system: PPARg DBDmut:RXRa IVT, anti-PPARg (DBD mutation: PPARg1 K132A/R137A, NR concentration 270 nM, RXRa partner concentration 90 nM)
Outline: as §1

[4] = test system: PPARg DBDmut IVT, anti-PPARg (DBD mutation: PPARg1 K132A/R137A, NR concentration 270 nM)
Outline: as §1

[5] = test system: PPARg homodimer (NR concentration 180 nM)
Outline: as §1

[6] = test system: PXR:RXRa (NR concentration 270 nM, RXRa partner concentration 90 nM)
Outline: as §1

[7] = test system: PXR homodimer (NR concentration 270 nM)
Outline: as §1

[8] = test system: RARa:RXR (NR concentration 270 nM, RXRa partner concentration 90 nM)
Outline: as §1

[9] = test system: RARa homodimer (NR concentration 270 nM)
Outline: as §1

[10] = test system: RARb:RXRa (NR concentration 270 nM, RXRa partner concentration 90 nM)
Outline: as §1

[11] = test system: RARb homodimer (NR concentration 270 nM)
Outline: as §1

[12] = test system: RARg:RXRa (NR concentration 270 nM, RXRa partner concentration 90 nM)
Outline: as §1

[13] = test system: RARg homodimer (NR concentration 270 nM)
Outline: as §1

[14] = test system: RXRa DBDmut IVT, anti-RXR (DBD mutation: RXRa K156A/R161A, NR concentration 90 nM)
Outline: as §1

[15] = test system: RXRa homodimer (NR concentration 180 nM)
Outline: as §1

[16] = test system: THRa:RXRa (NR concentration 90 nM, RXRa partner concentration 90 nM)
Outline: as §1

[17] = test system: THRa homodimer (NR concentration 90 nM)
Outline: as §1

[18] = test system: VDR:RXRa (NR concentration 270 nM, RXRa partner concentration 90 nM)
Outline: as §1

[19] = test system: VDR homodimer (NR concentration 270 nM)
Outline: as §1

Row | Sequence | PBM binding z-score [1] | PBM binding z-score [2] | PBM binding z-score [3] | PBM binding z-score [4] | PBM binding z-score [5] | PBM binding z-score [6] | PBM binding z-score [7] | PBM binding z-score [8] | PBM binding z-score [9] | PBM binding z-score [10] | PBM binding z-score [11] | PBM binding z-score [12] | PBM binding z-score [13] | PBM binding z-score [14] | PBM binding z-score [15] | PBM binding z-score [16] | PBM binding z-score [17] | PBM binding z-score [18] | PBM binding z-score [19]
1 | TCTAGCAAGCCAGAGGGTCACTCAAGAGGTACGG | 0.615 | -0.0358 | -1.2 | -1.18 | 0.24 | 0.871 | -0.204 | 1.96 | -0.908 | 1.62 | 2.11 | 1.94 | 1.39 | -0.198 | 2.18 | 1.43 | -0.484 | 1.32 | 0.431
2 | TCTCGGAGGACACGAAGATCAGAGCTTTCCAGAG | 1.06 | -0.251 | -1.11 | -0.408 | -0.646 | -0.151 | -0.592 | 0.08 | -0.514 | 1.21 | 0.193 | 0.499 | 1.05 | 0.0261 | 0.273 | 1.1 | 0.242 | -0.165 | -0.899
3 | TCTAGTTGGTCACGGAGGTAACACACGACGGGTA | 2.14 | 2.58 | 0.811 | 0.805 | 0.896 | 0.407 | 0.258 | 0.834 | 0.81 | 1.8 | 1.39 | 1.24 | 1.7 | 0.681 | 1.04 | 1.12 | 0.797 | 1.03 | 0.198
4 | CGAACGAGGGCATGAGTTGATAGCCAATGCCGAT | 3.14 | 2.29 | 0.281 | -0.251 | 0.292 | 0.342 | -0.25 | 0.497 | -0.133 | 2.01 | 0.853 | 1.34 | 1.88 | 2.3 | 1 | 1.24 | -0.039 |  | 1.56
5 | TCTAGCAGGCCAGCGGGTCACTCAAGAGGTACGG | 0.972 | 1.03 | -0.284 | -0.723 | 0.406 | 1.12 | -0.865 | 1.81 | -0.465 | 1.81 | 2.01 | 2.14 | 1.56 | 0.000361 | 1.77 | 1.42 | -0.34 | 0.435 | -0.133
6 | TCTTGTCGATCAACAGGAGGTTAAGAAAGATCGA | 0.771 | 0.105 | -0.14 | -0.175 | -0.727 | 0.727 | -0.0541 | 0.726 | 0.067 | 0.397 | 0.439 | 0.322 | 0.198 | 0.168 | 0.805 | 0.59 | -0.736 | 0.427 | -0.499
7 | CTGACTGGGGCAAGGTTACCATAACGCACAGCCA | 4.8 | 5.05 | 0.266 | 0.0884 | 0.436 | 0.519 | 0.00598 | 0.987 | 0.104 | 1.86 | 1.54 | 1.43 | 1.43 | 0.0299 | 1.28 | 1.52 | 0.417 |  | 0.129
8 | TATACAGGGTCAAAGGCCAGAGTACGAATGTCGA | 2.36 | 5.11 | 2.18 | 1.49 | 2.55 | 4.55 | 0.583 | 5.75 | 0.928 | 4.5 | 3.67 | 5.46 | 5.12 | 3.02 | 6.7 | 3.76 | 0.87 | 4.8 | 3.4
